This is a sample that favours compounds with a hit; in the whole collection about 0.92% have one here.
NS1 inh: influenza NS1 inhibition; Potency, µM (series often up to 46.1 µM), for the others: top-dose activity, positive = more growth; 0.4% of 270,000 active; AID 2326; calls by dose curve; further: potency means the concentration at half of the fitted maximal effect; actives are rising curves; nearly all actives have a fitted effect of over 50% in size
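Read-out: OD600 growth recovery of NS1-expressing budding yeast. Cells grown overnight at 30C in -URA glucose medium, washed, resuspended and diluted 1:100 in 2% galactose assay medium, pH 6.0. Same strain lacking NS1 served as positive control.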
TbPYK inhibitor: inhibitors of Trypanosoma brucei pyruvate kinase; Q57TT1; TbPYK enzyme, Kinase-Glo Plus ATP luminescence, 45 min; Potency, µM (top dose mostly 76.8 µM), without a hit: at the highest dose activity, negative = inhibition, actives largely listed as inhibitors; 0.12% of 410,000 active; AID 624173; further: potency means the concentration at half of the fitted maximal effect; on the % scale 0 is the no-effect control and ±100 the full control effect; nearly all actives have a fitted effect of over 50% in size
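Luminescence from Kinase-Glo Plus, added after a 45-minute room-temperature reaction, served as the end-point read-out. The enzyme and substrate were preincubated with compound before ADP (130 uM final) initiated turnover. Concentration-effect curves came from normalized qHTS data.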
LmPK inhibitor: blocks Leishmania mexicana pyruvate kinase activity | 0.37% of 290,000 active | AID 1721 | Q27686 | purified LmPK, Kinase-Glo ATP luminescence, 1 h | Potency, µM (series often up to 57.5 µM), for the others: at the highest dose activity change, negative = inhibition, actives largely listed as inhibitors; further: potency means the concentration at half of the fitted maximal effect; on the % scale 0 is the no-effect control and ±100 the full control effect
Target sequence (Q27686 whole entry, looked up): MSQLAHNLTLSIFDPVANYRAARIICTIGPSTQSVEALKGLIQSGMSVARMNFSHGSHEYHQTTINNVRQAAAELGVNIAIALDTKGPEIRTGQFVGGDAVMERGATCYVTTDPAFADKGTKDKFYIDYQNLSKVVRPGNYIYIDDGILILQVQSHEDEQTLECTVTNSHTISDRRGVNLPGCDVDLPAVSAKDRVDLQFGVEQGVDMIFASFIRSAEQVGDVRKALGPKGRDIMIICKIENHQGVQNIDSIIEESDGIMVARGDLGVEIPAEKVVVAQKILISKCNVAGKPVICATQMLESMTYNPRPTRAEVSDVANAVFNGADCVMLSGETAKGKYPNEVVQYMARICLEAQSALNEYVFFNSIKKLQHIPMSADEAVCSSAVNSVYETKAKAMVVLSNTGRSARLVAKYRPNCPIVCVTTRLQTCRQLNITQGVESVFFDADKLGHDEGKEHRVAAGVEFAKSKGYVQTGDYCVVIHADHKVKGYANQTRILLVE
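Kinase-Glo luminescence read after 1 h RT reaction of 0.1 nM LmPK with 0.5 mM PEP and 0.1 mM ADP. Activity scaled between uninhibited and enzyme-free controls.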
RE007 growth inh: less growth of the S. pombe RE007 Vpr strain | S. pombe RE007 Vpr strain, BacTiter-Glo ATP luminescence, 24 h | Potency, µM (series often up to 92.2 µM), inactives show top-dose activity change, negative = less growth, actives largely listed as inhibitors | 0.21% of 360,000 active | AID 651644; active means well fitted falling curve with a large enough effect; inconclusive means small, poorly fitted or top-dose-only effect; inactive means no such curve, though single readings can be large or run the other way; further: potency means the concentration at half of the fitted maximal effect; on the % scale 0 is the no-effect control and ±100 the full control effect; nearly all actives have a fitted effect of over 50% in size
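Fission yeast RE007 carrying one integrated HIV-1 vpr copy, seeded at OD 0.01 in PMG+AL medium with 23 nL pinned compound. Grown 24 h at 30 degrees; viability read by BacTiter-Glo luminescence after 5 min.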
AMA1 RON2 block: disrupts binding of P. falciparum AMA1 to RON2 | AID 720542 | 0.2% of 360,000 active | Potency, µM (highest dose often 58.2 µM), inactives show top-dose activity change, negative = inhibition, hits mostly inhibitors | AlphaScreen AMA1-biotinylated RON2 peptide binding;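 further: potency means the concentration at half of the fitted maximal effect; 0% = vehicle wells and -100% = peptide control; nearly all actives have a fitted effect of over 45% in size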
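AMA1 (3D7) with his tag at 25 nM final met compounds first, then biotinylated RON2 peptide at 25 nM; detection used donor plus acceptor beads, 10 µg/mL apiece, read by AlphaScreen after 30 min at room temperature.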
LmPK inh confirm: Confirms inhibition of Leishmania mexicana pyruvate kinase; Potency, µM (highest dose often 57.5 µM), for inactives: top-dose activity change, negative = inhibition, most hits filed as inhibitors; purified LmPK, Kinase-Glo ATP luminescence, 1 h; shares compounds with LmPK inhibitor; 40% of 150 active;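 active means compounds giving a full or partial concentration-response curve, as inhibitors or activators; inconclusive means weak, top-dose-only or unclear curve responses; inactive means no response at any tested dose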
Starred values were filed as active, the others as inactive; [ ] = dose if it differs, or a comment. Unless noted, the call rests on the fitted dose curve; in most records, active means well fitted curve in the direction sought with a large enough effect; inconclusive means small, poorly fitted or top-dose-only effect, or another doubt; inactive means no such curve, though single readings can be large; an effect the other way counts as inactive or inconclusive.

Cc1cc(C)cc(NC(=O)CCN2C(=O)c3ccccc3Sc3ncccc32)c1 was read as TbPYK inhibitor 4.5%.
`Cc1ccc(C(=O)NNC(=O)CSc2nnc(-c3ccncc3)n2-c2ccc(C)cc2)cc1` gave NS1 inh -13.0%, LmPK inhibitor -23.3% and LmPK inh confirm 3.5%.
Cn1cc(CN(Cc2ccccc2)C[C@@H]2CCC(=O)N2)c(-c2ccccc2F)n1 was read as NS1 inh -5.3%, TbPYK inhibitor -2.1%, LmPK inhibitor -1.1%, RE007 growth inh -2.0%, AMA1 RON2 block -9.8% and LmPK inh confirm 6.5%.
For COc1ccc(N2C(=O)CC(N3CCN(c4ccc(S(C)(=O)=O)cc4)CC3)C2=O)cc1 (stereo unspecified) the results were NS1 inh 1.6%, TbPYK inhibitor -4.6%, LmPK inhibitor 3.7%, RE007 growth inh -25.1% and AMA1 RON2 block -2.0%.
O=c1c2ccccc2cnn1-c1nc2ccccc2[nH]1 was read as TbPYK inhibitor 12.6µM*, LmPK inhibitor 2.24µM*, RE007 growth inh inconclusive, AMA1 RON2 block 9.2% and LmPK inh confirm 3.26µM*.
Screening Cc1cc(C)c2cc(C#N)c(NCCOC(=O)c3ccccc3C)nc2c1 returned NS1 inh -5.9%, TbPYK inhibitor 4.0%, LmPK inhibitor 0.0%, RE007 growth inh -6.3%, AMA1 RON2 block 57.7% and LmPK inh confirm 2.4%.
`Cc1ccc(-c2cc3c(nn2)-c2ccccc2C3=O)cc1` gave NS1 inh -9.8%, TbPYK inhibitor inconclusive, LmPK inhibitor 7.08µM*, RE007 growth inh -18.2%, AMA1 RON2 block -11.0% and LmPK inh confirm 10.3µM*.
`CC(C)(C)C(=O)Nc1ccc(C(=O)N/N=C/c2ccccc2OC(=O)c2ccccc2)cc1` gave NS1 inh -3.6%, TbPYK inhibitor 0.0%, LmPK inhibitor 2.3%, RE007 growth inh -4.8% and AMA1 RON2 block 0.2%.
CC(C)C(NC(=O)c1ccc2c(c1)OCO2)C(=O)N/N=C\c1ccco1 (stereo unspecified) was read as NS1 inh 2.3%, TbPYK inhibitor -4.1%, LmPK inhibitor -0.5%, RE007 growth inh -1.8%, AMA1 RON2 block 0.4% and LmPK inh confirm 8.0%.
CC(=O)c1cc(C#N)c(Oc2ccc(F)cc2)nc1C was read as NS1 inh -81.2%, TbPYK inhibitor -2.9%, LmPK inhibitor 3.8%, RE007 growth inh -12.9%, AMA1 RON2 block -6.2% and LmPK inh confirm 4.3%.
COCCNC(=O)c1ccc(CS(=O)(=O)c2ccccc2C)o1 was read as NS1 inh 2.3%, TbPYK inhibitor 0.9%, LmPK inhibitor -3.6%, RE007 growth inh 12.4% and AMA1 RON2 block 15.7%.
Screening O=C(Nc1cccc(O)c1)C(=O)Nc1ccccn1 returned NS1 inh -12.2%, TbPYK inhibitor inconclusive, LmPK inhibitor 7.94µM*, RE007 growth inh inconclusive, AMA1 RON2 block -0.6% and LmPK inh confirm 20.6µM*.
`Cc1cc(O)c(-c2cc(O)c(C)cc2O)cc1O` gave NS1 inh 8.3%, TbPYK inhibitor inconclusive, LmPK inhibitor 0.708µM*, RE007 growth inh 0.1%, AMA1 RON2 block inconclusive and LmPK inh confirm inconclusive.
For CC(=O)c1ccc(NC(=O)c2nc(-c3ccccc3)n(-c3ccccc3Cl)n2)cc1 the results were TbPYK inhibitor -7.0%.
Screening Cc1cc(C)c(S(=O)(=O)n2ccc(-c3ccc(OCCN(C)c4ccccn4)cc3)n2)c(C)c1 returned NS1 inh 26.2%, TbPYK inhibitor -4.9%, LmPK inhibitor 3.4%, RE007 growth inh -3.9%, AMA1 RON2 block -4.0% and LmPK inh confirm 2.1%.
For CC(=O)Nc1ccc(C(=O)NNC(=O)CCc2ccccc2)cc1 the results were NS1 inh 1.6%, TbPYK inhibitor -6.8%, LmPK inhibitor -3.5%, RE007 growth inh -10.7%, AMA1 RON2 block 1.3% and LmPK inh confirm 3.9%.
For CCOC(=O)c1nnn(-c2nonc2N)c1-c1ccc(C)cc1 the results were NS1 inh 2.4%, TbPYK inhibitor -1.3%, LmPK inhibitor 6.6%, RE007 growth inh -0.1%, AMA1 RON2 block -1.8% and LmPK inh confirm 5.4%.
For Cc1ccc(CCNC(=O)CCn2nc(-c3ccc(Cl)cc3)ccc2=O)cc1 the results were TbPYK inhibitor 6.9%.
`COc1ccc(Br)cc1C1CC(=O)N2CN(C)CSC2=C1C#N` (stereo unspecified) gave NS1 inh -42.4%, TbPYK inhibitor inconclusive, LmPK inhibitor -9.3%, RE007 growth inh -12.4% and AMA1 RON2 block 5.5%.
Screening COc1cc(C(=O)NCC(c2ccc3c(c2)OCO3)N2CCOCC2)cc(OC)c1OC (stereo unspecified) returned TbPYK inhibitor -0.6%.
CCCCn1c(-c2cccnc2)n[nH]c1=S was read as NS1 inh 3.6%, TbPYK inhibitor inconclusive, LmPK inhibitor -25.3%, RE007 growth inh -4.3% and AMA1 RON2 block 11.2%.
`Cc1occc1C(=O)O/N=C(\N)c1ccccc1` gave NS1 inh -3.1%, TbPYK inhibitor inconclusive, LmPK inhibitor 3.55µM*, RE007 growth inh inconclusive, AMA1 RON2 block -3.1% and LmPK inh confirm 10.3µM*.
COC(=O)CSC1=NS(=O)(=O)c2ccccc21 was read as NS1 inh -111.2%, TbPYK inhibitor 22.4µM*, LmPK inhibitor 5.01µM*, RE007 growth inh -17.4%, AMA1 RON2 block -9.2% and LmPK inh confirm inconclusive.
Cc1cc(C)cc(N2C(=O)c3nccnc3C2=O)c1 was read as NS1 inh 6.5%, TbPYK inhibitor -15.4%, LmPK inhibitor -1.1%, RE007 growth inh 1.6% and AMA1 RON2 block 6.0%.
O=C(COC(=O)CCC(=O)c1ccc(F)cc1)Nc1ccc(F)cc1F was read as TbPYK inhibitor 0.4%, LmPK inhibitor 2.24µM*, RE007 growth inh -1.3%, AMA1 RON2 block 21.5% and LmPK inh confirm -8.2%.
For O=C1c2ccccc2C(=O)C1c1ccnc2ccccc12 the results were NS1 inh -5.0%, TbPYK inhibitor -14.4%, LmPK inhibitor 7.08µM*, RE007 growth inh -7.9%, AMA1 RON2 block 13.8% and LmPK inh confirm inconclusive.
CN[C@H](C)CCC=C(C)C was read as TbPYK inhibitor -8.4%.
Cc1ccc(C)c(/C(O)=C2/C(=O)C(=O)N(CCN3CCOCC3)C2c2ccco2)c1 (stereo unspecified) was read as NS1 inh inconclusive, TbPYK inhibitor 4.1%, LmPK inhibitor 2.1%, RE007 growth inh -4.1%, AMA1 RON2 block -7.0% and LmPK inh confirm 10.1%.
`COC(=O)C1=C(C)NC2=C(C(=O)C(C(=O)OC)C(c3ccc(OC)cc3)C2)C1c1ccccn1` (stereo unspecified) gave NS1 inh -4.3%, TbPYK inhibitor 6.7%, LmPK inhibitor 1.6%, RE007 growth inh -8.1%, AMA1 RON2 block 0.0% and LmPK inh confirm 12.6%.
Screening CC(C)(C)C(=O)C(Oc1ccc(Cl)cc1)n1ccnc1 (stereo unspecified) returned TbPYK inhibitor 0.2%.

Screening data deposited in PubChem BioAssay by National Center for Advancing Translational Sciences (NCATS).
